SARS PLpro yeast: qHTS of Yeast-based Assay for SARS-CoV PLP. S. cerevisiae expressing SARS-CoV PLpro, growth rescue. Potency, µM (titrated, usually from 32.9 µM), inactives show at the top dose activity, positive = growth rescue, actives largely listed as activators. actives 0.19% (n = 330,000); calls by dose curve; further: 0% is about no effect; nearly all actives have a fitted effect of over 55% in size
Sm TGR inh: qHTS Assay for the Inhibitors of Schistosoma Mansoni Peroxiredoxins. actives 3% (n = 360,000). purified TGR, DTNB reduction, TNB absorbance 405 nm. Potency, µM (doses to about 114 µM), for the others: at the top dose activity change, negative = inhibition, hits mostly inhibitors. Schistosoma mansoni thioredoxin glutathione reductase (TGR), Q962Y6. AID 485364, 2010; active means well fitted inhibition curve with a large enough effect; inconclusive means small, poorly fitted or top-dose-only effect; inactive means no such curve, though single readings can be large or run the other way; further: on the % scale 0 is the no-effect control and ±100 the full control effect; nearly all actives have a fitted effect of over 60% in size
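TGR 20 nM + NADPH 100 uM (dispensed conc.), cpd preinc 15 min RT; start with NADPH (500 uM addition) then DTNB (15 mM addition). Kinetic TNB absorbance, 405 nm filter. Four-parameter Hill fit across titration.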
Active calls of the source: *; u = inconclusive; x = not tested or not shown; [ ] = remark or other dose. An excerpt weighted towards active compounds, which were near 3% of everything screened. Potency means the concentration at half of the fitted maximal effect.

SMILES | SARS PLpro yeast | Sm TGR inh
CCc1ccccc1N1CC(c2nc3ccccc3n2CC(C)C)CC1=O (stereo not drawn) | x | -1%
Cc1ccc(S(=O)(=O)ON2C(=O)c3ccccc3C2=O)c(C)c1 | -20% | 1.4µM*
CC(=O)Oc1cccc(/C=C2\C=C(c3ccc(C)cc3)OC2=O)c1 | -2% | x
CCc1ccc(-n2nc(CO)c(C(=O)NC)n2)cc1 | x | 0%
CCOc1ccccc1NC(=O)CSc1nnc(-c2ccccc2Cl)n1Cc1ccco1 | -3% | 50µM*
CCN(CC)Cc1oc(-c2ccccc2)cc1C(=O)O | 1% | 50µM*
Cc1ccc(CN2C(=O)C3(c4ccccc42)N(c2cccc(F)c2)C(=O)CS3(=O)=O)cc1 (stereo not drawn) | x | 16%
CCOc1ccccc1N(C)C(=O)c1sc2nc3n(c(=O)c2c1C)CCCC3 | x | -29%
COc1ccccc1CN(C)C(=O)c1ccc2c(c1)NC(=O)CS2 | -7% | 9%
CC(=O)Nc1cc(Br)ccc1O | -2% | 0%
Cc1nc(N2CCCC2)ncc1C(=O)NCc1cccc(Cl)c1 | x | -2%
O=C1OCCN1CCNCc1cn(-c2ccc(F)cc2)nc1-c1ccccc1Cl | -1% | u
O=[N+]([O-])c1c(Nc2ccccn2)cc(Cl)c2nonc12 | -19% | 0.89µM*
Cc1cccc(OCC(=O)Nc2nnc(-c3ccco3)s2)c1 | -6% | 14µM*
COc1ccc(Cl)cc1S(=O)(=O)Nc1cccc(-c2ccc(N3CCOCC3)nn2)c1 | x | -4%
C1CCC2(CC1)C1=C(CCCC1)Nc1nnnn12 | -4% | 45µM*
Cc1ccc(CNC(=O)C2CCN(S(=O)(=O)c3ccc4c(c3)oc(=O)n4C)CC2)cc1 | x | 6%
Cc1occc1C(=O)NCc1ccccc1 | 1% | u
CN(CCc1ccccn1)C(=O)c1nn2c(C(F)(F)F)cc(-c3ccco3)nc2c1Cl | 7% | 45µM*
O=C(C1=C(O)C(=O)N(CCCN2CCOCC2)C1c1ccc(Cl)cc1)c1cc2ccccc2o1 (stereo not drawn) | -6% | u
N#CC1(C#N)CC(C=O)=C(N)C1(C#N)CC(=O)c1ccc(F)cc1 (stereo not drawn) | -3% | 20µM*
CCCCn1c(=O)n(CC2CCC(C(=O)NCCCOC)CC2)c(=O)c2sccc21 (stereo not drawn) | x | 1%
CN(C(=O)/C=C/c1ccc([N+](=O)[O-])s1)c1ccccc1 | -2% | 11µM*
CC(C)NC(=O)c1cc(-c2ccco2)nn1-c1ccc(Cl)cc1 | -2% | 2.8µM*
Cc1cccc(C(=O)NC(=S)Nc2ccc(N3CCOCC3)cc2)c1 | 3% | 14µM*
SMILES | SARS PLpro yeast | Sm TGR inh
O=C(CC(c1cccs1)N1Cc2ccccc2C1=O)Nc1ccc(F)c(Cl)c1 (stereo not drawn) | x | -15%
COCCNC(=O)CSc1nc2cc3c(cc2c(=O)n1CCCC(=O)NCc1ccc2c(c1)OCO2)OCO3 | x | -7%
CCOC(=O)CNC(=O)c1ccccc1 | 11% | 4%
CCOC(=O)c1c(C)[nH]c(C)c1S(=O)(=O)N1CCCC(C(=O)N2CCN(c3cccc(C)c3C)CC2)C1 (stereo not drawn) | x | 3%
CCCCCCCN1C(Nc2ccccc2)=NC[C@@H]1Cc1ccccc1 | 3% | -17%
CC(C)c1ccc(CNc2nc(-c3ccco3)nn2C(=O)c2ccc([N+](=O)[O-])cc2)cc1 | x | -5%
CCCCOc1ccc(CNC(=O)c2cnc3sc(N4CCOCC4)nn3c2=O)cc1 | x | 5%
CSc1ccc(-c2nc3cccc(C)n3c2Nc2ccc(Cl)cc2)cc1 | x | 19%
O=C(/C=C/c1ccc(Br)o1)NC(c1ccccc1)c1ccccc1 | -37% | 45µM*
O=C(CCS(=O)(=O)c1ccc(Br)cc1)NCc1ccc(F)cc1 | 1% | 5%
CCCNC(=O)CS(=O)Cc1nc(-c2ccc(OC)cc2)oc1C (stereo not drawn) | 13% | 50µM*
Cc1ccc2c(=O)cc(C(=O)Nc3ccc(S(=O)(=O)Nc4nc(C)cc(C)n4)cc3)oc2c1 | x | 3%
CCOc1ccc(N2CC(NC(=O)c3ccc(S(=O)(=O)N4CCCC4)cc3)CC2=O)cc1 (stereo not drawn) | x | 11%
COc1ccc(CCNc2oc(COc3ccccc3F)nc2C#N)cc1 | -22% | -16%
COc1ccc2ccccc2c1CN(C)Cc1ccccc1 | 2% | -26%
Nc1nc2n(n1)C1(CCCCC1)C1=C(CCCC1)N2 | -1% | u
CC(=O)c1sc(NC(=O)c2ccc(Cn3cc(Br)cn3)o2)nc1C | -7% | 50µM*
CC1=C(c2ccc(C)c(C)c2)S(=O)(=O)N=C1N1CCC(C(=O)NCc2ccc(C)o2)CC1 | x | -18%
COc1cccc(C2C(C(=O)c3cc4ccccc4o3)=C(O)C(=O)N2CCN2CCOCC2)c1 (stereo not drawn) | 1% | 40µM*
CCc1ccc(NC(=O)c2sc3nc4n(c(=O)c3c2C)CCC4)cc1 | -10% | -9%
COc1ccccc1CNC(=O)COCc1cc(-c2cccs2)on1 | x | 3%
CN(C)S(=O)(=O)c1cc(NC(=O)CN2CCCc3ccccc32)ccc1Cl | -2% | u
O=C(CCl)N(c1ccccc1)c1ccccc1 | 0% | 1.3µM*
COc1cccc(NC2=C(C#N)C(=O)NC(c3cccc(OC)c3O)S2)c1 (stereo not drawn) | 0% | 7.9µM*
COc1ccc(N2CCCC2)c(NC(=O)c2ccc(Br)o2)c1 | -4% | 45µM*
SMILES | SARS PLpro yeast | Sm TGR inh
COc1cc(NC(=O)C2CCCN(S(=O)(=O)c3ccc4c(c3)oc(=O)n4C)C2)c(C(=O)O)cc1OC (stereo not drawn) | x | -2%
CCCS(=O)(=O)c1nc(S(=O)(=O)c2ccc(C)cc2)c(NCc2ccccn2)s1 | -4% | 7.9µM*
Oc1ccccc1Oc1ncc(Br)c(N2CCOCC2)n1 | -1% | -4%
Cc1cc(NC(=O)c2ccc(NC(=O)CCS(=O)(=O)c3cccs3)cc2)ccc1Br | x | 8%
Cc1nn(CC(=O)NC2CC2)c(=O)c2cc3ccccc3n12 | x | 2%
Clc1cccc(C2Nc3cccc4cccc(c34)N2)c1Cl | -7% | -12%
Cc1ccccc1-c1nc(SCc2cccnc2)c2c(=O)n(C)c(=O)n(C)c2n1 | 0% | 45µM*
Cc1ccc(Nc2nc(N)nc(CCl)n2)cc1 | 0% | 11µM*
CCOC(=O)c1[nH]c(C)c(CCC(=O)Nc2cc(Cl)ccc2C)c1C | x | -2%
CN1CCc2c(sc3c2C(=O)NC(c2ccccc2)N3)C1 (stereo not drawn) | 6% | -19%
COc1ccc(C(C)=O)cc1COC(=O)c1ccc(S(=O)(=O)N2CCOCC2)cc1 | -11% | 18µM*
COc1ccc(CCC(=O)NCCc2csc(-c3cccc(F)c3)n2)cc1 | x | -4%
COc1ccc(-n2nc(C(=O)NCCc3cccc(C)c3)c3c4ccccc4n(C)c3c2=O)cc1Cl | x | 4%
CSCC[C@H](NC(=O)C1CCN(S(=O)(=O)c2ccc(C)cc2)CC1)C(=O)NCc1ccco1 | -4% | 45µM*
COCCN(Cc1ccco1)C(=O)c1cc2c(=O)[nH]c3ccc(C)cc3c2s1 | x | -19%
Cc1ccc(C)n1Cc1ccccc1Cl | 0% | u
Cc1cc(Nc2ccc(Cl)cc2)n2cnnc2n1 | x | -7%
Cc1cc(C(=O)NCc2ccc(C(=O)O)o2)c(C)o1 | -6% | -3%

Compound activity as filed in PubChem BioAssay.
